In PubChem BioAssay:
Calls of active or inactive are those of the source.

Columns and labels:
[1] = test system: PRMT1 (protein arginine N-methyltransferase 1); assay: small molecules binding arginine methyltransferase PRMT1 – biochemical, small-molecule microarray, 635 nm fluorescence, primary screen (AID 1088); conditions: higher = more signal;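 note: binding of Prmt1 protein to compounds spotted on small-molecule microarray slides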
[2] = growth effects on S. cerevisiae YJM789 – YJM789 clinical isolate, OD600, 24 h, basal, primary screen (AID 1089); conditions: higher = more signal, called active from +8 up or from −8 down;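 note: growth of clinical yeast isolate S. cerevisiae YJM 789 seeded 1000 cells per well; test concentration not given here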
[3] = S. pombe growth modifiers, basal conditions – strain 972, OD600, 24 h, no modulator, primary screen (AID 1090);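 note: basal condition with compound alone and no growth modifier present; test concentration not given here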; conditions: S. pombe 972 growth, higher = more signal, called active from +8 up or from −8 down
[4] = budding yeast growth modifiers under rapamycin – strain BY4716, OD600, 96 h, primary screen (AID 1091); note: test concentration not given here; conditions: S. cerevisiae BY4716 + rapamycin, higher = more signal, called active from +8 up or from −8 down
[5] = target: Torsin-1A-interacting protein 2 (Homo sapiens) (UniProt Q8NFQ8); assay: small molecules binding lysate-expressed LULL1 – cell lysate, human LULL1 lysate, 635/667 nm fluorescence, primary screen (AID 1092); conditions: small-molecule microarray, hLULL1 lysate binding, 635 nm fluorescence; higher = more signal;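 note: probe is lysate of COS7 cells overexpressing human LULL1; score merges per-feature 667 nm fluorescence with signal-to-noise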
Chain of Torsin-1A-interacting protein 2 (Homo sapiens) (Q8NFQ8 whole entry, looked up): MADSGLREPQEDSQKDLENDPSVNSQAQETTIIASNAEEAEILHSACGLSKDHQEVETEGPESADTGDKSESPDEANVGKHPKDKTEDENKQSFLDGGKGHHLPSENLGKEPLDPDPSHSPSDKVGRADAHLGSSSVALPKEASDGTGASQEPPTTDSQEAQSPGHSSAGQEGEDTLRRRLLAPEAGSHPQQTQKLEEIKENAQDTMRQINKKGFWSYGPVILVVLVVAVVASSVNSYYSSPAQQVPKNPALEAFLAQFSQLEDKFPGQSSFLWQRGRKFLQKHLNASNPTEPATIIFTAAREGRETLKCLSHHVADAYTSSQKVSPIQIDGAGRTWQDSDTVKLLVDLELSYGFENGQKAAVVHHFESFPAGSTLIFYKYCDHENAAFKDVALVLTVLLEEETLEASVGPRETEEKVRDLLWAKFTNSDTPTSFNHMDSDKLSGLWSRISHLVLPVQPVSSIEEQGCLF

[6] = optical density change of DRC41 E. coli – strain DRC41, OD650, 24 h, E. coli filamentation project, primary screen (AID 1093);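 note: MC1000 strain lacking acrAB efflux and sulA so SOS filamentation is blocked; test concentration not given here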; conditions: E. coli DRC41 growth, higher = more signal, called active from +8 up or from −8 down
[7] = probe aLefty2 binding to arrayed compounds – biochemical, biotinylated probe, 635/667 nm fluorescence, primary screen (AID 1094); conditions: small-molecule microarray, higher = more signal;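 note: score merges spot fluorescence near 667 nm with spot signal-to-noise ratio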
[8] = test system: Noggin (protein binding on small-molecule microarray); assay: small molecules binding Noggin protein – biochemical, 635/667 nm fluorescence, primary screen (AID 1095); conditions: 635 nm fluorescence, higher = more signal;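 note: score merges 667 nm feature fluorescence with signal to noise over triplicate slides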
[9] = target: Neurogenic locus notch homolog protein 3 (Homo sapiens) (UniProt Q9UM47); assay: small molecules binding NOTCH3 protein – biochemical, 635/667 nm fluorescence, primary screen (AID 1096); conditions: small-molecule microarray, 635 nm fluorescence, higher = more signal
Chain of Neurogenic locus notch homolog protein 3 (Homo sapiens) (Q9UM47 whole entry, looked up): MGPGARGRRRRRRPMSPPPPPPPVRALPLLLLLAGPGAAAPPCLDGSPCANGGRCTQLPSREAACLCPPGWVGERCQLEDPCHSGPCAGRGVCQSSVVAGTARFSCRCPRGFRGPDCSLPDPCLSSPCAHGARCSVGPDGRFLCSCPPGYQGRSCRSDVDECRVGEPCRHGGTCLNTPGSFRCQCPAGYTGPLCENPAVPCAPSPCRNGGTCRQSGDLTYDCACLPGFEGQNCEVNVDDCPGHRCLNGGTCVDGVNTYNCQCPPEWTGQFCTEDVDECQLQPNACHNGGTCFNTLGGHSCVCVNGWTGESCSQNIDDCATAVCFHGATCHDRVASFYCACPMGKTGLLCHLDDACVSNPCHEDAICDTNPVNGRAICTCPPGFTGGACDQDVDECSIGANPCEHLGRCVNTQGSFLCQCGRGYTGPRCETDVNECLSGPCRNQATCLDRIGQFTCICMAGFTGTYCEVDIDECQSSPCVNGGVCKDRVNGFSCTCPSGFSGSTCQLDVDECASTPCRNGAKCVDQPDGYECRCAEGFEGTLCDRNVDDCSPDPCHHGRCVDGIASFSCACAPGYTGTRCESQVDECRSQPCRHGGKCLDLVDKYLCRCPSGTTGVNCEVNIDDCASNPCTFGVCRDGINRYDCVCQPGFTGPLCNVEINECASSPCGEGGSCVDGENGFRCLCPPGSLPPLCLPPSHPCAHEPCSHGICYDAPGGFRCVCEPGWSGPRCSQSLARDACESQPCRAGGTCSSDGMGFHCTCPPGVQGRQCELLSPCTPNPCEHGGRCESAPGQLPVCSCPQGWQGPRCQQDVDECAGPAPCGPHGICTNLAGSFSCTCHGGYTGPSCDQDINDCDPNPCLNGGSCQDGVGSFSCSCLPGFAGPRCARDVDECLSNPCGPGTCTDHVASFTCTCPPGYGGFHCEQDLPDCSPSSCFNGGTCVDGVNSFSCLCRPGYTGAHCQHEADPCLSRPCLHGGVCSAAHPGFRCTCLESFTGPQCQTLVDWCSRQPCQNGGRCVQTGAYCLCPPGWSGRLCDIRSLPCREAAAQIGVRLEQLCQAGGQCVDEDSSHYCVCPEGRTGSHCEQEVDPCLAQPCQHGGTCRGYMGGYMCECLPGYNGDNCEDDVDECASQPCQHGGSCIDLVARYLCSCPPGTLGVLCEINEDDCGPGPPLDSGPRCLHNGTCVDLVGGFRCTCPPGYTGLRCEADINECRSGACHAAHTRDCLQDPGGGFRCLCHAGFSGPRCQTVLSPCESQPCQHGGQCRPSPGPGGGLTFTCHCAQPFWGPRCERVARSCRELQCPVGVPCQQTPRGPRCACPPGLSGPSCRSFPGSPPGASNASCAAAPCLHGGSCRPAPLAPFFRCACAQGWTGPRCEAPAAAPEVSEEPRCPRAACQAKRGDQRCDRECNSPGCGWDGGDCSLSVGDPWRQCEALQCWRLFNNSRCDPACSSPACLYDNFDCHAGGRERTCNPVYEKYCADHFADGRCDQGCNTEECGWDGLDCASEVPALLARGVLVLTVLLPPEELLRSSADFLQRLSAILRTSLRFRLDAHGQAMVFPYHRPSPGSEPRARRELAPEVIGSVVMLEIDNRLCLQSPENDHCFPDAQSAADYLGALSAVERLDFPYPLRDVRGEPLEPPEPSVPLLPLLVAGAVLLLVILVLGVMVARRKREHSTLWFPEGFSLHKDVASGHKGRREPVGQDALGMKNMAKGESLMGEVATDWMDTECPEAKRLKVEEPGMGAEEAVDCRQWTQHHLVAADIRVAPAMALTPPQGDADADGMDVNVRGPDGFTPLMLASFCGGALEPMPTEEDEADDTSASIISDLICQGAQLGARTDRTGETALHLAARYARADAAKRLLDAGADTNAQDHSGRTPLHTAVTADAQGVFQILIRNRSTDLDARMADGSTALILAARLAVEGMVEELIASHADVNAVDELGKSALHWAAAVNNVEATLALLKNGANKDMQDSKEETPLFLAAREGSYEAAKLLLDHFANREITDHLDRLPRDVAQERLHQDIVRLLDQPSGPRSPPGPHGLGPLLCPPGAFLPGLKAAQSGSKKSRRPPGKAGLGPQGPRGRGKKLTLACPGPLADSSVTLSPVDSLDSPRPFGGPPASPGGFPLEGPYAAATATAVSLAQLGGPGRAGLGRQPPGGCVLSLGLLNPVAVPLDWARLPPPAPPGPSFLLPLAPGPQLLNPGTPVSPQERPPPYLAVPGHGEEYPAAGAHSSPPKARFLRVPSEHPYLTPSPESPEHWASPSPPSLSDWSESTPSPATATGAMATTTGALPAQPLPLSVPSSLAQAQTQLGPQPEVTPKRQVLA

[10] = probe aEGFR binding to arrayed compounds – biochemical, biotinylated probe, 635/667 nm fluorescence, primary screen (AID 1097); conditions: small-molecule microarray, higher = more signal;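 note: probe is a biotinylated anti-EGFR antibody binding compounds printed on slides; score combines fluorescence near 667 nm and signal to noise of each spot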

SMILES	composite z-score [1]	z-score [2]	z-score [3]	z-score [4]	composite z-score [5]	z-score [6]	composite z-score [7]	composite z-score [8]	composite z-score [9]	composite z-score [10]
CCOC(=O)[C@H](CC(C)C)NC(=O)CCC1CC(OC(=O)NCc2cccc3ccccc23)CC2(CCCC(COC(=O)NCCc3ccccc3OC)O2)O1 (stereo not given in full)	1.28	-0.133 (inactive)	-0.0584 (inactive)	0.407 (inactive)	2.96	-0.197 (inactive)	-0.0505	0.686	0.957	-0.0304
NC(=O)NCC#Cc1ccc2c(c1)[C@]1(C(=O)N2)[C@H](c2ccc(O)cc2)N2[C@H](c3ccccc3)[C@H](c3ccccc3)OC(=O)[C@H]2[C@@H]1C(=O)N1CCCCCCC1	1.53	1 (inactive)	-0.447 (inactive)	1.24 (inactive)	1.55	0.951 (inactive)	1.24	1.55	1.01	0.511
CCCCCN1CC=CC23O[C@@H]4C=CCOC(=O)[C@@H]4[C@H]2C(=O)N(C(CO)C(C)C)[C@@H]3C1=O (stereo not given in full)	-0.266	0.403 (inactive)	0.195 (inactive)	0.972 (inactive)	-1.52	0.869 (inactive)	-0.166	-0.433	0.247	-0.234
NCCCCCNC(=O)[C@@H]1C[C@@H]2C(=O)N3CCC[C@H]3C(=O)N2[C@@H]1c1cccc(OCCO)c1	1.35	-0.486 (inactive)	-0.703 (inactive)	-0.652 (inactive)	1.41	-0.104 (inactive)	0.948	0.989	0.613	0.364
COc1ccc(O[C@H]2C=C[C@@H](c3ccccc3)O[C@@H]2COC(=O)CCC(C)=NOC[C@@H](C)[C@H](OCc2ccccc2)C(C)C)cc1	-0.548	0.122 (inactive)	0.329 (inactive)	-1.18 (inactive)	-0.694	0.17 (inactive)	-0.261	-0.37	-1.03	-0.219
COc1cccc([C@@H]2Oc3ccc(Br)cc3C(=O)[C@H]2O)c1	-0.366	-2.84 (inactive)	-10.6 (active)	-1.5 (inactive)	1.49	0.9 (inactive)	-0.0615	1.13	0.834	-0.0828
C[C@H](c1ccccc1)N1C(=O)[C@H]2[C@@H]3C(=CC[C@H]2C1=O)C(=O)[C@H]1O[C@H]1[C@H]3O	-0.511	0.389 (inactive)	-1.84 (inactive)	0.292 (inactive)	-0.597	-0.295 (inactive)	-0.0305	0.447	0.172	-0.138
COCCOC(=O)N1C(=O)[C@@]2(c3cc(C#Cc4ccc(OC)cc4)ccc31)[C@H](C(=O)N1CCN(c3ncccn3)CC1)[C@H]1C(=O)O[C@H](c3ccccc3)[C@H](c3ccccc3)N1[C@@H]2c1ccc(OCCO)cc1	1.55	2.04 (inactive)	1.46 (inactive)	5.06 (inactive)	2.12	-0.371 (inactive)	0.192	0.918	1.11	0.232
CCOC(=O)[C@H](Cc1ccccc1)NC(=O)CCC1CC(OC(=O)NCCc2ccc(F)cc2)CC2(CCCC(COC(=O)NCC(c3ccccc3)c3ccccc3)O2)O1 (stereo not given in full)	1.57	0.378 (inactive)	0.745 (inactive)	-0.436 (inactive)	2.18	0.0565 (inactive)	-0.199	0.538	1.14	-0.139
CC(C)[C@@H](OCc1ccccc1)[C@H](C)C=NO[C@H](C)c1cn([C@H](CO)Cc2ccccc2)nn1	1.55	-2.33 (inactive)	-3.29 (inactive)	-1.26 (inactive)	0.825	-0.671 (inactive)	-0.153	0.453	0.712	-0.0828
CCOC(=O)CCN1C(=O)[C@H]2[C@H]3[C@H](O)[C@H](O)CC(=O)[C@H]3CC[C@H]2C1=O	0.0774	0.184 (inactive)	-0.373 (inactive)	0.341 (inactive)	0.35	0.355 (inactive)	-0.225	0.387	0.295	-0.0381
C#C[C@@H](CC)O[Si](C#Cc1ccc(Oc2ccccc2)cc1)(C(C)C)C(C)C	1.29	0.356 (inactive)	-0.951 (inactive)	1 (inactive)	0.964	-0.44 (inactive)	-0.152	0.269	0.916	-0.0028
CC(=O)OC[C@H]1O[C@H](CC=NOC[C@@H](C)[C@H](OCc2ccccc2)C(C)C)C=C[C@@H]1OC(C)=O	0.7	-0.523 (inactive)	-0.0269 (inactive)	-1 (inactive)	-0.299	-0.186 (inactive)	-0.0345	0.259	-0.14	-0.0873
CCc1cc2c(nc1CC)CCN(CCC(C)=NOC(C)CN1CCCc3nc(C)c(C)cc31)C2 (stereo not given)	1.37	-2.1 (inactive)	-1.74 (inactive)	-1.28 (inactive)	1.41	0.517 (inactive)	0.696	1.13	0.986	0.391
CC(CCC(=O)OC[C@H]1O[C@H](C#Cc2ccccc2)C=C[C@@H]1Oc1ccc(C)cc1)=NOC[C@@H](O)[C@H]1O[C@@H]2OC(C)(C)O[C@@H]2[C@H]1O	-0.753	0.349 (inactive)	-0.0762 (inactive)	0.823 (inactive)	0.563	0.142 (inactive)	-0.352	-0.333	-1.74	-0.342
CO[C@H]1COC(=O)[C@@H]2CCCN2C(=O)[C@@H](C)COC(=O)CC=C[C@@H]1C	1.47	-0.62 (inactive)	0.0569 (inactive)	-1.53 (inactive)	-0.652	0.264 (inactive)	-0.238	0.927	0.665	0.0082
C#CCCCON=C1C[C@@H](O)[C@@H](O)[C@@H]2[C@@H]3C(=O)N([C@@H](C)c4ccccc4)C(=O)[C@@H]3CC[C@H]12	0.37	0.45 (inactive)	0.347 (inactive)	-0.418 (inactive)	0.773	0.229 (inactive)	0.0008	0.573	0.999	0.207
